Only a selection was taken, and hits are over-represented in it overall.
Methyltransferases: Primary Screen for Target Class Profiling of Small Molecule Inhibitors of Methyltransferases | purified enzyme, MTase-Glo SAH luminescence; stronger effect = lower value | calls only at 40 µM | actives 3.9% (n = 25,000) | AID 1745853, 2022; call rule not given here
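Each enzyme was assayed with SAM and its substrate. SAH formation detected by MTase-Glo luminescence; single-point 40 uM screen[…].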
MTase-Glo counter: counter-screen for methyltransferase inhibitors: coupling enzymes without methyltransferase. shares compounds with Methyltransferases. MTase-Glo coupled enzymes, SAH conversion luminescence, no MTase. Potency, µM (series often up to 57.3 µM), usual class: inhibitors. actives 6% (n = 180). AID 1745851; active means well fitted inhibition curve with a large enough effect; inconclusive means small, poorly fitted or top-dose-only effect
Numbers stand for hits; - = inactive; ? = inconclusive; + = active, no number.

SMILES | Methyltransferases | others
C=CCn1c(=O)c2ccc(C(=O)NCC(C)C)cc2n2c(=O)n(CC(=O)NC3CCCC3)nc12 | -
O=C(Nc1ccc2c(N3CCCC3)ncnc2c1)c1cc(F)ccc1Cl | + | MTase-Glo counter=-
CCOc1ccccc1CN1C(=O)c2cc3occc3n2CC1(C)C(=O)NC1CCCCCC1 (centres undefined) | -
CCc1cccc(-n2nnnc2N2CCN(C(=O)Cc3ccc(C)c(F)c3)CC2)c1 | -
O=S(=O)(c1cccc(-c2nc(-c3ccccc3)no2)c1)N1CCN(c2ccc(Cl)cc2)CC1 | -
O=C(/C=C/c1ccc(O)cc1)OC[C@]12O[C@H]1[C@@H](O)[C@@H]1C=CO[C@@H](O[C@@H]3O[C@H](CO)[C@@H](O)[C@H](O)[C@H]3O)[C@@H]12 | -
Cc1csc2c(N[C@@H](C)CN3CCN(S(=O)(=O)c4ccc(Cl)c(Cl)c4)CC3)ncnc12 | -
CC(C)n1c(=O)c2ccc(C(=O)NC3CCCC3)cc2n2c(=O)n(Cc3c(F)cccc3Cl)nc12 | -
COC[C@H]1C[C@@H](NC(=O)Nc2cccnc2)[C@H](O)[C@@H]1O | -
COc1ccc2c(c1)CC(NS(=O)(=O)c1cc(Cl)ccc1OC)CO2 (centres undefined) | -
COc1ccc(N2CCN(C(=O)c3cc(NC(C)=O)cc4nc(C)ccc34)CC2)cc1 | + | MTase-Glo counter=-
O=C(Nc1ccc2ncnc(N3CCCCC3)c2c1)c1cc(F)ccc1F | + | MTase-Glo counter=5.4µM
CCN(CC1CCCN(CCc2cccc(OC)c2)C1)C(=O)CSC (centres undefined) | -
Cc1nnc(N2CCC3(CCC(=O)N(CCCN(C)C)C3)CC2)c2ccccc12 | -
O=C(N[C@H](C1CCNCC1)C1CC(O)C1)c1ccc2nccnc2c1 (some centres undefined) | + | MTase-Glo counter=-
c1ccc(CN2CCNc3cnc(Nc4ccc(N5CCOCC5)cc4)cc3C2)cc1 | + | MTase-Glo counter=-
Cc1ccccc1CN1C(=O)c2cc3ccccc3n2CC1(C)C(=O)NCCCOC(C)C (centres undefined) | -
Cn1nccc1-c1cc2c(cn1)CN(Cc1ccncc1)CCN2 | + | MTase-Glo counter=-
COC(=O)CCNC(=O)N1Cc2c(sc3c2CCCC3)-n2cccc2C1c1cccc(C)c1 (centres undefined) | -
CCCn1c(=O)c2ccccc2n2c(=O)n(CC(=O)Nc3ccc(OC)cc3)nc12 | -
COc1ccc(NC(=O)Cn2nc3n(CCc4ccccc4)c(=O)c4ccccc4n3c2=O)cc1OC | -
O=C(/C=C/c1ccc(O)c(O)c1)O[C@@H]1[C@@H](O)[C@H](OC2CCCCC2O)O[C@H](CO)[C@H]1O (some centres undefined) | -
CCN(CC)c1cc(CCC(=O)N2CCN(c3cccc(OC)c3)CC2)ccn1 | + | MTase-Glo counter=-
COc1ccc(-c2cnc3[nH]cc(CC(=O)Nc4ccc(C(F)(F)F)cc4)c3c2)cc1 | -
CCOc1cc2c(cn1)NCCN(Cc1ccncc1Cl)C2 | -
SMILES | Methyltransferases | others
CCN1C(=O)c2cc(C(=O)N3CCN(c4cc(Cl)ccc4C)CC3)nn2CC1(C)C(=O)NC1CCCC1 (centres undefined) | -
CC(NS(=O)(=O)c1ccc(Cl)c(-c2nnc(-c3ccccc3)o2)c1)C(=O)O (centres undefined) | -
Cn1c(=O)n(C)c2cc(NS(=O)(=O)c3ccc(N4CCCC4=O)cc3)ccc21 | -
CNc1cc(C2CC(NC(=O)COc3ccc(Cl)cc3C)C2)nc(N)n1 (centres undefined) | + | MTase-Glo counter=2.7µM
CCOc1ccccc1C(=O)N1CCC(c2n[nH]c(=O)n2Cc2ccc(OC)cc2)CC1 | -
CCn1cc(CNc2ccc(-c3ccccc3OC)nn2)cn1 | -
COc1ccc(-c2nnc(-c3ccc(Cl)c(S(=O)(=O)N4CCC(C)CC4)c3)o2)cc1OC | -
CCCn1c(=O)c2ccccc2n2c(SCC(=O)Nc3ccc4c(c3)OCCO4)nnc12 | -
O=C(NCc1ccncc1)c1ccc2c(=O)nc3c(-c4cccc(F)c4)n[nH]n3c2c1 | -
CN(C)c1ccc(C(=O)NC[C@H]2O[C@@H](CO)[C@@H](O)[C@H]2N(C)CCc2ccccc2)cc1 | -
Cc1cccc(CN2CCCC(C(=O)Nc3cccc(-n4cccn4)c3)C2)n1 (centres undefined) | -
COc1ccc(CC(=O)Nc2ccc3ncnc(N4CCCC4)c3c2)c(Cl)c1 | + | MTase-Glo counter=?
COc1ccc(CCN2C(=O)c3cc4occc4n3CC2(C)C(=O)NC2CCCCC2C)cc1OC (centres undefined) | -
O=C(c1ccc(C2CCCNC2)cc1)N1CCCN(c2ccc(F)cc2)CC1 (centres undefined) | -
O=C(NCCCN1CCc2ccccc2C1)C1CCc2ncc(-c3ccc(F)cc3)n2C1 (centres undefined) | + | MTase-Glo counter=-
COc1cc(C(O)C2COC(c3ccc(OC4OC(CO)C(O)C(O)C4O)c(OC)c3)C2CO)ccc1O (centres undefined) | -
COc1ccc(CN2C(=O)c3cc4ccc(OC)cc4n3CC2(C)C(=O)NCC2CCCO2)cc1 (centres undefined) | -
Nc1ncnc2c1ncn2[C@@H]1O[C@H](CO)[C@@H](O)[C@H]1O | -
Cc1nonc1Cc1nc(C2CCOCC2)nn1CC1COCCO1 (centres undefined) | -
COc1cccc2c1OCCCN(c1cc(C3CC(O)C3)nc(N)n1)C2 (centres undefined) | + | MTase-Glo counter=-
CCCCN1C(=O)c2cc(C(=O)Nc3ccc(C)cc3Cl)nn2CC1(C)C(=O)NC1CCCC1 (centres undefined) | -
O=C(/C=C/c1ccc(O)cc1)N[C@@H](Cc1ccc(O)cc1)C(=O)O | -
O=S(=O)(Nc1ccccc1Cl)c1ccc2[nH]c3c(c2c1)CCCC3 | -
N#Cc1cc(CN2CCCC(C(=O)Nc3cccc(-c4ccc(F)cc4)c3)C2)c[nH]1 (centres undefined) | + | MTase-Glo counter=-
CCOC(=O)c1cc2n(n1)CC(C)(C(=O)NCCC(C)C)N(Cc1ccc3c(c1)OCO3)C2=O (centres undefined) | -
SMILES | Methyltransferases | others
COc1cccc(Nc2cc3c(cn2)CN(Cc2cccnc2)CCN3)c1 | + | MTase-Glo counter=-
COCc1cc(NCCCNc2cccnc2)ncn1 | + | MTase-Glo counter=-
Clc1ccc(Cn2c(CN3CCCC3)nc3ccccc32)cc1 | -
CCOc1ccc(NC(=O)N2Cc3c(sc4c3CCCC4)-n3cccc3C2c2cc(F)cc(F)c2)cc1 (centres undefined) | -
COCCN1CC2CN(C(=O)CCCc3ccccc3)CC(C1)O2 | -
Cc1ccc(C(=O)Cn2nc3n(CCC(C)C)c(=O)c4ccc(C(=O)NC(C)C)cc4n3c2=O)cc1 | -
CCCn1c(=O)c2ccc(C(=O)NCC(C)C)cc2n2c(=O)n(Cc3cccc(OC)c3)nc12 | -
CCOc1cccc(C2c3cccn3-c3sc4c(c3CN2C(=O)Nc2ccc3c(c2)OCCO3)CCCC4)c1 (centres undefined) | -
CC(=O)C1=CCC2C3CCC4CC(O[C@@H]5O[C@H](CO)[C@@H](O[C@@H]6O[C@@H](C)[C@H](O)[C@@H](O)[C@H]6O)[C@H](O)[C@H]5O[C@@H]5O[C@H](CO)[C@@H](O)[C@H](O)[C@H]5O)CCC4(C)C3CCC12C (some centres undefined) | -
COc1ccc(N2C(=O)CSc3c(c4ccccc4n3C)C2C(=O)NCCCOC(C)C)c(OC)c1 (centres undefined) | -
Cc1ccccc1CN1C(=O)c2cc3sccc3n2CC1(C)C(=O)NC1CCCCC1C (centres undefined) | -
COc1ccccc1-c1cc(Nc2cccc(CS(N)(=O)=O)c2)ncn1 | -

Screening data as filed in PubChem BioAssay.
